Assay outcomes from PubChem.
T cruzi growth-1 – T. cruzi proliferation inhibition; T. cruzi beta-gal in NIH3T3, GalScreen luminescence, 90 h; inhibition, % at 8.34 µM; hit rate 5.9% among 77,000; AID 624255;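 active means mean inhibition above about 93%, with at least 55% of replicates each passing it, limit read from the data, passing the limit was not always enough; inconclusive means only one of those two conditions holds; inactive means neither condition holds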
C diff HTS – C. difficile growth inhibition; Clostridium difficile clinical isolate growth, OD600, 24 h; hits give low values; growth activity, negative = inhibition, % at 16 µg/mL (by protocol); hit rate 0.25% among 86,000;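 active means mean growth activity at or below -80% and every replicate also at or below -80%; inconclusive means mean at or below -80% but some replicate above -80%; inactive means mean growth activity above -80%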;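 further: 0% = DMSO wells and -100% = levofloxacin 16 µg/mL wells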
Pf Dd2 growth – P. falciparum Dd2 growth inhibition. SYBR Green, 72 h; hits give low values. activity change, % at 10 µM. hit rate 2.3% among 94,000; in the data active means activity change below about -80%; inconclusive means no clear call, values can overlap the other calls
T cruzi growth-2 – blocks T. cruzi growth in NIH3T3 host cells. shares compounds with T cruzi growth-1. inhibition, % at 8.35 µM. T. cruzi beta-gal in NIH3T3, GalScreen luminescence, 90 h. hit rate 72% among 5,600;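 active means mean replicate inhibition above about 95% and at least 55% of replicates individually reaching it, limit read from the data; inconclusive means only one of the two criteria is met; inactive means neither criterion is met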
T cruzi growth-3 – inhibitors of T. cruzi proliferation; shares compounds with T cruzi growth-1; T. cruzi beta-gal in NIH3T3, GalScreen luminescence, 90 h; inhibition, % at 2.09 µM; hit rate 21% among 5,600; AID 651740;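 active means mean inhibition above about 95%, with at least 55% of replicates also reaching it, limit read from the data; inconclusive means meets just one of the two conditions; inactive means meets neither condition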;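 further: plate controls were neutral control median for no effect and positive control median for full effect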
3T3 cytotox – kills mouse NIH/3T3 fibroblasts | shares compounds with T cruzi growth-1 | NIH/3T3 viability, CellTiter-Glo ATP luminescence, 90 h | cytotoxicity (signal decrease), % at 8.35 µM | hit rate 14% among 5,600;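 active means mean signal decrease across replicates above about 35% based on untreated-well scatter, with enough replicates individually passing, limit read from the data; inconclusive means no rule stated though some were filed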;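 further: 0% = median of neutral control wells and 100% = median of positive control wells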
NIH3T3 tox 2 – cytotoxicity in mouse NIH/3T3 fibroblasts; shares compounds with T cruzi growth-1; NIH/3T3 viability, CellTiter-Glo ATP luminescence, 90 h; inhibition, % at 24.9 µM; hit rate 56% among 5,600; AID 651744;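 active means mean loss of cell viability signal at or above a set limit, and enough replicates individually reaching it; inconclusive means meets only the mean limit or only the replicate share; inactive means meets neither condition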;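 further: 0% = median of neutral control wells and 100% = median of positive control wells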
Numbers without * were called inactive; ? = inconclusive; nt = no result shown. Hits are enriched below; roughly 6.7% of the tested compounds scored in any of these assays.

SMILES	T cruzi growth-1	C diff HTS	Pf Dd2 growth	T cruzi growth-2	T cruzi growth-3	3T3 cytotox	NIH3T3 tox 2
CC(C)CC#Cc1cnc2c(c1)C(=O)N([C@@H](C)CO)C[C@H](C)[C@@H](CN(C)Cc1cccc(F)c1)O2	102*	3	-9	108*	83	17	105*
COCC(=O)N(C)C[C@@H]1[C@H](c2ccc(-c3cccnc3)cc2)[C@@H](CO)N1C(C)=O	100*	0	5	-70	-21	-30	-27
C[C@@H]1CCCCO[C@H](CN(C)C(=O)C2CCCCC2)[C@H](C)CN([C@@H](C)CO)C(=O)c2cc(NS(C)(=O)=O)ccc2O1	100*	-4	-4	12	-38	-11	9
COc1ccc(-c2ccc3c(c2)O[C@H](CN(C)C)[C@H](C)CN([C@@H](C)CO)S3(=O)=O)cc1	-12	1	11	nt	nt	nt	nt
C[C@@H]1CCCCO[C@@H](CN(C)S(=O)(=O)c2cn(C)cn2)[C@H](C)CN([C@@H](C)CO)C(=O)c2cc(NS(=O)(=O)c3cn(C)cn3)ccc2O1	-39	-1	55	nt	nt	nt	nt
CC(C)C#Cc1ccc([C@H]2[C@H](C#N)N(C(=O)C3CC3)[C@H]2CO)cc1	83	-6	-10	nt	nt	nt	nt
COc1ccccc1CNC(=O)C[C@H]1CC[C@@H]2[C@H](COC[C@@H](O)CN2Cc2cccc(-c3ccncc3)c2)O1	?	2	nt	96*	93	29	59*
C[C@@H]1CCCCO[C@@H](CN(C)C(=O)CCC(F)(F)F)[C@@H](C)CN([C@H](C)CO)C(=O)c2cc(NS(=O)(=O)c3ccc(Cl)cc3)ccc2O1	85	-1	-11	nt	nt	nt	nt
C[C@H]1CN([C@@H](C)CO)C(=O)c2cccc(NC(=O)c3nc4ccccc4s3)c2O[C@@H]1CN(C)Cc1ccc(C(F)(F)F)cc1	94	nt	-45	nt	nt	nt	nt
CN(C)CC(=O)N1CCCCN2[C@@H](CO)[C@@H](c3ccc(-c4cccnc4)cc3)[C@@H]2C1	?	6	-59	?	30	3	-1
C[C@H](CO)N1C[C@H](C)[C@H](CN(C)Cc2ccc(F)cc2)Oc2ncc(-c3cc4ccccc4o3)cc2C1=O	nt	19	-38	nt	nt	nt	nt
COc1ccccc1C#Cc1ccc2c(c1)O[C@@H](CN(C)C)[C@H](C)CN([C@H](C)CO)S2(=O)=O	nt	3	-59	nt	nt	nt	nt
C[C@H]1CN([C@@H](C)CO)C(=O)c2cc(C#CC3CCCC3)cnc2O[C@H]1CN(C)S(C)(=O)=O	nt	-2	18	nt	nt	nt	nt
CN(C)C(=O)c1cccc(-c2ccc3c(c2)[C@@H]2[C@@H](CCN2S(=O)(=O)c2ccccc2)[C@@H](CO)N3)c1	108*	6	-6	104*	?	5	21
OC[C@@H]1[C@H](c2ccc(-c3cccnc3)cc2)[C@@H]2CN(Cc3ccccn3)CCCCN12	95	-4	-45	nt	nt	nt	nt
O=C(c1ccccc1F)N1C[C@@H]2[C@H](c3ccccc31)[C@@H](CO)N2C(=O)c1cccnc1	-10	-4	-23	nt	nt	nt	nt
CN1[C@H](C(=O)NCC(F)(F)F)[C@@H](CO)[C@@H]2Cn3c(ccc(-c4ccc(F)cc4)c3=O)[C@@H]21	34	0	3	nt	nt	nt	nt
CCCN1C[C@@H](C)[C@H](OC)CN(C)C(=O)c2ccc(NC(=O)c3cccc(F)c3)cc2OC[C@H]1C	102*	nt	-87*	104*	63	11	37*
Cc1ccc(S(=O)(=O)N2CC[C@H]3[C@H](CO)Nc4ccc(-c5ccccc5F)cc4[C@H]32)cc1	?	-4	12	103*	87	46*	85*
COCC(=O)N1CCC2(CC1)CN(Cc1cccc(OC)c1)[C@H](CO)c1[nH]c3cc(OC)ccc3c12	nt	2	?	nt	nt	nt	nt
CN1c2ccc(-c3cccc(F)c3)cc2[C@H]2[C@H](CCN2C(=O)c2ccc3c(c2)OCO3)[C@@H]1CO	59	-12	3	nt	nt	nt	nt
CO[C@H]1CN(C)C(=O)c2cc(NS(=O)(=O)c3ccc(C)cc3)ccc2OC[C@@H](C)N(Cc2nccs2)C[C@H]1C	107*	21	-31	104*	25	-3	40*
COc1ccc(S(=O)(=O)N(C)C[C@@H]2Oc3ccc(NC(=O)C4CCCCC4)cc3CC(=O)N([C@H](C)CO)C[C@H]2C)cc1	44	-5	-15	nt	nt	nt	nt
Cc1ccc(S(=O)(=O)N[C@H]2CC[C@@H](CCNC(=O)c3ccc4c(c3)OCO4)O[C@@H]2CO)cc1	-91	-1	-12	nt	nt	nt	nt
CCCNC(=O)N1[C@@H](C#N)[C@@H](c2ccc(-c3cccc(OC)c3)cc2)[C@@H]1CO	98*	7	-35	99*	39	16	51*
SMILES	T cruzi growth-1	C diff HTS	Pf Dd2 growth	T cruzi growth-2	T cruzi growth-3	3T3 cytotox	NIH3T3 tox 2
C[C@H]1CCCCO[C@@H](CN(C)C(=O)Nc2ccccc2)[C@@H](C)CN([C@@H](C)CO)C(=O)c2cc(NC(=O)C3CCCCC3)ccc2O1	59	-1	-24	nt	nt	nt	nt
COc1ccc(CN(C)C[C@H]2Oc3c(NC(=O)c4nc5ccccc5s4)cccc3C(=O)N([C@@H](C)CO)C[C@@H]2C)cc1	92	7	-42	nt	nt	nt	nt
C[C@H](CO)N1C[C@H](C)[C@H](CN(C)C(=O)c2ccncc2)Oc2cc(/C=C/c3ccccc3)ccc2S1(=O)=O	103*	-2	3	97*	80	19	59*
C[C@H]1CCCCO[C@@H](CN(C)C(=O)Nc2ccccc2)[C@@H](C)CN([C@@H](C)CO)C(=O)c2cc(NC(=O)Cc3ccccc3)ccc2O1	27	nt	7	nt	nt	nt	nt
C[C@@H]1CCCCO[C@H](CN(C)S(C)(=O)=O)[C@H](C)CN([C@@H](C)CO)C(=O)c2cc(NS(=O)(=O)c3ccc(F)cc3)ccc2O1	-49	-2	-26	nt	nt	nt	nt
C[C@@H]1CN([C@@H](C)CO)C(=O)c2cc(C#CC3CCCC3)cnc2O[C@H]1CN(C)C(=O)c1ccncc1	nt	1	-26	nt	nt	nt	nt
O=C(C[C@H]1CC[C@H]2[C@@H](COC[C@H](O)CN2C(=O)c2cnccn2)O1)NCc1ccccc1	37	nt	-2	nt	nt	nt	nt
CC(C)NC(=O)N1[C@@H](C#N)[C@H](c2ccc(C#CC3CCCCC3)cc2)[C@@H]1CO	100*	-13	-37	105*	73	3	62*
C[C@@H]1CN([C@H](C)CO)C(=O)c2cc(NS(C)(=O)=O)ccc2O[C@@H](C)CCCCO[C@H]1CN(C)S(=O)(=O)c1cccs1	-28	1	3	nt	nt	nt	nt
